From PubChem
ELG1 DNA repair: ELG1-dependent DNA repair inhibition. HEK293T ELG1-luciferase reporter, luminescence, 16 h; DNA damage induced by 5-fluorouridine. Potency, µM (doses to about 46.1 µM), for inactives: at the highest dose activity change, negative = inhibition, actives largely listed as inhibitors. 330,000 tested, 2.3% active. AID 504467; further: potency means the concentration at half of the fitted maximal effect; nearly all actives have a fitted effect of over 55% in size
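5-Fluorouridine DNA damage + compound/DMSO, 2,000 cells/well, 16 h, 37 °C/5% CO2. ONE-Glo, 30 min RT, luminescence. Readout = decrease in reporter signal.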
HT1080 IDH1KD tx: kills HT-1080 cells with IDH1 knockdown; HT-1080 IDH1 knockdown viability, ATP luminescence, 48 h; Potency, µM (titrated, usually from 46.1 µM), without a hit: at the top dose activity, negative = toxicity, actives largely listed as cytotoxic; 360,000 tested, 2% active;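 further: potency means the concentration at half of the fitted maximal effect; 0% = DMSO wells and -100% = cell-free medium wells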
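HT-1080-IDH1KD cells (IDH1 knocked down), 750/well in RPMI with 5% FBS, treated with compound 48 h at 37 degrees C. Viability by CellTiter-Glo luminescence, normalised to DMSO and no-cell wells; concentration-response curves classed.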
TDP1 cell CPT: growth inhibition of DT40 Tdp1-/-;hTDP1 cells with camptothecin (screen for TDP1 inhibitors) | chicken DT40 Tdp1-/-;hTDP1 cells + 20 nM CPT, ATP luminescence, 48 h | Potency, µM (highest dose often 46.2 µM), for the others: top-dose activity change, negative = growth inhibition, hits mostly inhibitors | 420,000 tested, 12% active | AID 686979; further: potency means the concentration at half of the fitted maximal effect; nearly all actives have a fitted effect of over 55% in size
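Chicken DT40 Tdp1-/- cells stably complemented with human TDP1 were seeded at 400 cells/well in medium containing 20 nM camptothecin, exposed to pin-transferred compounds, and grown at 37 °C for at least 48 hr. Viability was read as ATP luminescence.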
IL-1B inflam inh: inhibitors of inflammasome signaling (IL-1 beta secretion) | activity change, % at 57.5 µM | AID 743279 | THP-1 LPS/ATP IL-1B secretion, AlphaLISA, 16 h; hits give low values | 360,000 tested, 4.7% active; in the data active means activity change below about -50%; inconclusive means mostly about -30% to -49%
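THP-1 cells pretreated 1 hr with compounds (up to 57.5 uM final), then stimulated with LPS (250 ng/mL final) plus ATP (1.25 mM final); secreted IL-1B measured by AlphaLISA after 16 hr, decreased signal indicating inhibition.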
HT1080NT lethal: kills 2HG-producing HT-1080-NT fibrosarcoma cells; Potency, µM (titrated, usually from 46.1 µM), inactives show top-dose activity, negative = less viability, actives largely listed as cytotoxic; AID 686970; HT-1080-NT fibrosarcoma viability, CellTiter-Glo ATP luminescence, 48 h; 360,000 tested, 1.6% active;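 further: NT is the 2HG producing partner of a matched IDH1 knockdown line; potency means the concentration at half of the fitted maximal effect; 0% = DMSO-treated cells and -100% = media-only wells without cells; nearly all actives have a fitted effect of over 55% in size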
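Viability by CellTiter-Glo luminescence after 48 h compound exposure at 37C of HT-1080-NT cells (750/well, RPMI, 5% FBS). % activity scaled between DMSO wells and medium-only wells, then curve-fitted and categorized by curve class.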
DT40 TDP1 no CPT: qHTS for Inhibitors of human tyrosyl-DNA phosphodiesterase 1 (TDP1): qHTS in cells in absence of CPT; DT40 Tdp1-/- hTDP1 cells, no CPT, ATP luminescence, 48 h; Potency, µM (series often up to 46.2 µM), inactives show at the highest dose activity change, negative = growth inhibition, most hits filed as inhibitors; 420,000 tested, 15% active; AID 686978, 2013; further: potency means the concentration at half of the fitted maximal effect; nearly all actives have a fitted effect of over 55% in size
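Growth kinetics read by CellTiter-Glo luminescence after ≥48 hr at 37 °C. Cells: DT40 Tdp1-/- stably carrying human TDP1, 400 per well, compound exposure in the absence of CPT (DMSO vehicle).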
Numbers without * were called inactive; ? = inconclusive; . = no result shown; [ ] = remark or other dose. Hits are enriched below; roughly 19% of the tested compounds scored in any of these assays. Unless noted, the call rests on the fitted dose curve; in most records, active means well fitted curve in the direction sought with a large enough effect; inconclusive means small, poorly fitted or top-dose-only effect, or another doubt; inactive means no such curve, though single readings can be large; an effect the other way counts as inactive or inconclusive. Unless noted, on the % scale 0 is the no-effect control and ±100 the full control effect.

SMILES | ELG1 DNA repair | HT1080 IDH1KD tx | TDP1 cell CPT | IL-1B inflam inh | HT1080NT lethal | DT40 TDP1 no CPT
COc1ccc(C2NC(=O)CCC2[N+](=O)[O-])c(OC)c1OC (stereo not drawn) | 0.1% | 8.6% | 2.2% | 3.1 | 5.6% | -6.6%
O=C(NNc1ncccc1-n1cccc1)c1ccc(Cl)cc1 | ? | 0.3% | ? | -19.7 | -5.1% | 7.31µM*
CCCn1c(CC)nc([N+](=O)[O-])c1Sc1ccc(F)cc1 | ? | -21.8% | ? | -19.0 | -13.3% | ?
Cc1nn2c([nH]c(=O)c3ccccc32)c1C=O | -12.7% | ? | ? | 10.0 | 17.8µM* | -2.0%
COc1cccc(CN(C)C(=O)COc2ccc(C(=O)c3ccc(Cl)cc3)cc2)c1OC | 5.7% | ? | ? | 7.4 | ? | 23.1µM*
O=C1CN(C(=O)CSc2nc3ccccc3n2CCc2ccccc2)c2ccccc2N1 | ? | 10.9% | ? | -29.7 | 10.9% | 23.1µM*
COc1cc2[nH]cc(C(=O)NCc3cccs3)c(=O)c2cc1OC | . | ? | -10.3% | -8.6 | 20µM* | -15.9%
COc1ccc(S(=O)(=O)NCc2ccc(C(=O)N3CCc4ccccc4C3)cc2)cc1 | ? | -1.0% | 23.1µM* | -2.4 | 4.5% | 23.1µM*
Cc1c(NC(=S)NC(=O)c2sc3ccccc3c2Cl)cccc1C(=O)O | ? | 10.5% | 7.0% | 37.6 | 18.7% | 0.3%
CCOc1ccc(N(Cc2cc3cc(OC)ccc3[nH]c2=O)S(C)(=O)=O)cc1 | 0.0% | ? | -20.9% | -1.6 | -5.2% | ?
CSc1ccc(-c2sc(Nc3ccccc3)n[n+]2-c2ccc(F)cc2)cc1 | -7.6% | -4.2% | 11.6µM* | 25.7 | -12.7% | 23.1µM*
CCN(CC)c1ncn(Cc2c(Cl)cccc2Cl)c2ncnc1-2 | 8.9% | ? | ? | -7.4 | -28.5% | 14.6µM*
COc1cccc(CNc2ccc(N3CCC(C)CC3)cc2)c1OC | ? | ? | 23.1µM* | -20.9 | -26.1% | 16.4µM*
O=C1C(c2ccncc2)=C(O)c2ccccc21 | ? | -8.1% | ? | -10.6 | -2.9% | 18.4µM*
CCOC(=O)c1[nH]c2ccc(OC)cc2c1NC(=S)N1CCN(c2cccc(C)c2C)CC1 | 13µM* | ? | ? | -6.6 | ? | ?
COc1cccc(S(=O)(=O)Nc2ccc3c(c2)[C@@H]2C[C@@H](CC(=O)NCc4ccc(Cl)cc4)O[C@@H](CO)[C@@H]2O3)c1 | . | 6.51µM* | 18.4µM* | 43.5 | 8.2µM* | 16.4µM*
CC(C)c1ccc(NC(=O)C(Cc2ccccc2)NS(=O)(=O)c2ccc3c(c2)CCC(=O)N3)cc1 (stereo not drawn) | . | . | -26.8% | . | . | ?
CCCCOc1ccc(CC(N)=O)cc1 | . | 19.0% | -2.1% | . | 16.1% | -13.9%
CC1=C(c2ccc(C)c(C)c2)S(=O)(=O)N(Cc2ccc(C(=O)NC(C)c3ccccc3)cc2)C1=O (stereo not drawn) | . | . | -7.7% | . | . | -28.3%
CC1(C)CC(=O)C(C2C3=C(CC(C)(C)CC3=O)Oc3c(Br)cc(Br)cc32)=C(O)C1 (stereo not drawn) | 5.0% | 5.3% | ? | 29.9 | 6.9% | 18.4µM*
CCC(=O)c1cc(F)ccc1OCC(=O)N1CCN(c2ccc(F)cc2)CC1 | ? | -8.6% | 18.4µM* | 5.3 | -26.7% | 20.6µM*
CO[C@]1(NC(=O)C(C(=O)O)c2ccc(O)cc2)C(=O)N2C(C(=O)O)=C(CSc3nnnn3C)COC21 (stereo partly drawn) | . | . | -13.1% | . | . | -8.6%
CNC(=S)N/N=C(\C)c1cccc([N+](=O)[O-])c1 | 26.8% | 24.9% | 1.3µM* | -15.7 | -1.1% | 2.91µM*
COC(=O)c1c(-c2ccc(Cl)cc2)noc1N1CCN(c2ccc(OC)cc2)CC1 | . | . | 23.1µM* | . | . | 25.9µM*
COc1cccc(-c2nnc(NC(=O)c3cccc(F)c3)o2)c1 | 11.7% | -9.1% | 3.26µM* | 33.1 | -4.4% | 3.26µM*
SMILES | ELG1 DNA repair | HT1080 IDH1KD tx | TDP1 cell CPT | IL-1B inflam inh | HT1080NT lethal | DT40 TDP1 no CPT
Cc1ccc(-c2csc3ncnc(N4CCN(c5ccccc5O)CC4)c23)cc1 | 5.8µM* | 0.8% | ? | -61.3* | -8.0% | 14.6µM*
Cc1ccccc1OCC(=O)N(CC(C)C)c1c(N)n(CC(C)C)c(=O)[nH]c1=O | 6.8% | 22.7% | 5.1% | -1.2 | 19.5% | -12.6%
O=S1(=O)CC(N2CCN(CCO)CC2)CN1C1CCCCC1 (stereo not drawn) | . | 26.0% | -2.5% | 0.2 | 28.8% | 7.5%
COc1cccc(/C=C(/C(=O)OCC(N)=O)c2ccccc2)c1 | -3.0% | -9.0% | -2.0% | -15.9 | -8.5% | -26.2%
O=C(CCSc1nc(-c2ccco2)cc(C(F)(F)F)n1)N1CCN(c2ccccn2)CC1 | ? | -4.0% | ? | ? | 2.7% | 16.4µM*
CCCn1c(O)c(N=NC(=O)CNC(=O)c2cccnc2)c2ccccc21 | 1.5% | -4.8% | -20.8% | -4.2 | -4.9% | -11.0%
Cc1c(C(=O)c2ccccc2)c2ccccn2c1CCC#N | -1.1% | 2.1% | -2.4% | -4.9 | -2.9% | 29.7%
